# Compound activity from PubChem BioAssay.
# Caspase-7 inhib: qHTS Assay for Allosteric/Competitive Inhibitors of Caspase-7 | AID 889, 2007 | 75,000 tested, 0.02% active | Potency, µM (doses to about 57.5 µM), without a hit: top-dose activity change, negative = inhibition, actives largely listed as inhibitors | recombinant caspase-7, Ac-DEVD-AFC fluorescence rate | P55210; active means well fitted inhibition curve with a large enough effect in the main read-out, with a control signal flat, not every such curve was filed as active; inconclusive means small, poorly fitted or top-dose-only effect, or a change in a side signal; further: potency means the concentration at half of the fitted maximal effect; % of control where 0% means no effect
# Caspase-1 inhib: qHTS Assay for Allosteric/Competitive Inhibitors of Caspase-1 | Caspase-1 enzyme, Ac-WEHD-AFC fluorogenic rate | Potency, µM (series often up to 57.5 µM), without a hit: top-dose activity change, negative = inhibition, most hits filed as inhibitors | 75,000 tested, 0.03% active;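 further: potency means the concentration at half of the fitted maximal effect; plate controls were vehicle for no effect and no substrate for full effect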
# BRCT PPI red: qHTS Assay for Inhibitors of BRCT-Phosphoprotein Interaction (Red Fluorophore) | 75,000 tested, 0.03% active | Breast cancer type 1 susceptibility protein (Homo sapiens), P38398 | BRCT-phosphopeptide binding, red fluorescence polarization | Potency, µM (doses to about 76.9 µM), inactives show at the highest dose activity change, negative = inhibition, hits mostly inhibitors; further: on the % scale 0 is the no-effect control and ±100 the full control effect
#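 Fluorescence polarization: 100 nM His-tagged BRCA1 BRCT with 100 nM TAMRA-labelled phospho-BACH1 decapeptide, phosphate buffer pH 7.3 with 150 mM NaCl, DTT, 0.01% Tween 20; 12 min RT. Binding inhibition seen as FP decrease.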
# ALOX15 inhib: qHTS Assay for Inhibitors of 15-hLO (15-human lipoxygenase). purified 15hLO-1, xylenol orange hydroperoxide absorbance. Potency, µM (titrated, usually from 57.1 µM), without a hit: at the highest dose activity change, negative = inhibition, hits mostly inhibitors. 74,000 tested, 1.4% active. AID 887, 2007. Polyunsaturated fatty acid lipoxygenase ALOX15 (Homo sapiens), P16050; further: potency means the concentration at half of the fitted maximal effect; on the % scale 0 is the no-effect control and ±100 the full control effect; nearly all actives have a fitted effect of over 55% in size
#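 Hydroperoxide formed from arachidonic acid (50 uM) by purified human 15hLO-1 (40 nM) oxidizes ferrous iron, and the ferric-xylenol orange complex is read at 573 versus 405 nm. Compounds were preincubated 15 min; reaction ran 6 min at room temperature.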
# USP2a inh: qHTS Assay for Inhibitors of Ubiquitin-specific Protease USP2a; USP2a enzymatic assay, qHTS inhibition; Potency, µM (titrated, usually from 38.3 µM), inactives show at the top dose activity change, negative = inhibition, usual class: inhibitors; 60,000 tested, 0.1% active; AID 927, 2007; further: potency means the concentration at half of the fitted maximal effect; nearly all actives have a fitted effect of over 60% in size
#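 Inhibition is measured in a cell-free coupled assay with 20 nM USP2 core, 20 nM Ub-PLA2 and 20 uM NBD C6-HPC, 2.5 h incubation. Activity normalized to NEM control.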
# BRCT PPI green: qHTS Assay for Inhibitors of BRCT-Phosphoprotein Interaction (Green Fluorophore); Breast cancer type 1 susceptibility protein (Homo sapiens), P38398; BRCA1 BRCT-phosphopeptide binding, green fluorescence polarization; Potency, µM (top dose mostly 76.9 µM), for the others: at the highest dose activity change, negative = inhibition, most hits filed as inhibitors; 75,000 tested, 0.05% active; AID 875, 2007;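 further: potency means the concentration at half of the fitted maximal effect; plate controls were peptide without protein for full effect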
#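 Compounds were incubated for 12 min at room temperature with a complex of 100 nM fluorescein-tagged pBACH1 decapeptide and 250 nM His-tagged BRCT protein. Buffer was phosphate pH 7.3 with EDTA, DTT and Tween 20. Disruption of binding lowers the polarization signal.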
# An asterisk follows results filed as active; ? = inconclusive; . = not tested or not shown; [ ] = another dose, or the depositor's remark. Sampled rows, rich in hits. Any-hit rate of the full collection: about 1.5%. Unless noted, the call rests on the fitted dose curve; in most records, active means well fitted curve in the direction sought with a large enough effect; inconclusive means small, poorly fitted or top-dose-only effect, or another doubt; inactive means no such curve, though single readings can be large; an effect the other way counts as inactive or inconclusive.
SMILES,Caspase-7 inhib,Caspase-1 inhib,BRCT PPI red,ALOX15 inhib,USP2a inh,BRCT PPI green
COc1cc(-c2cc(OC)c3c(C)oc(C)c3c(=O)c2)ccc1O,-12.9%,-1.4%,0.9%,25.1µM*,18.1%,-1.5%
COc1ccc(/C=C/C(=O)c2ccc(O)cc2O)cc1OC,0.1%,1.1%,1.0%,15.8µM*,-3.7%,0.4%[3.08 µM]
ICCc1ccccc1,-3.1%,?,0.3%,12.6µM*,.,-4.5%
CC1C(C#N)=C(N)OC2=C1C(=O)CC(C)(C)C2 (configuration not stated),-3.9%,-0.6%,0.8%,2.2%,-9.3%,-2.1%
O=C(CCN1CCOCC1)Nc1ccc2c(c1)CCC2,-0.7%,-1.3%,0.6%,25.1µM*,2.4%,-0.4%
CO[C@@H]1COC(=O)C/C=C\[C@H](C)COC(=O)[C@H](C)NC(=O)C/C=C\[C@H]1C,0.0%[11.5 µM],0.1%[11.5 µM],0.3%[15.4 µM],3.0%[11.4 µM],.,-1.0%[15.4 µM]
O=C(NC1CCCC1)c1ccc2nc[nH]c2c1,1.0%,-0.4%,-4.7%,1.0%,-6.1%,-1.0%
C#CCCCO/N=C1/C[C@@H](O)[C@@H](O)[C@@H]2[C@@H]3C(=O)N(C[C@@H]4CCCO4)C(=O)[C@H]3CC[C@H]12,-0.5%[11.5 µM],-0.7%[11.5 µM],-0.2%[15.4 µM],-14.2%[11.4 µM],.,-1.0%[15.4 µM]
CCc1nc2scc(-c3ccccc3)c2c(=O)n1N,-3.6%,2.2%,-0.7%,20µM*,23.8%,0.0%
CC(C)(C)n1nnnc1CN(Cc1ccco1)Cc1cc2cc3c(cc2[nH]c1=O)OCO3,-0.1%,-0.8%,-0.3%,-11.1%,-2.8%,1.6%
O=C(Nc1ccc2nc(-c3ccco3)c(-c3ccco3)nc2c1)N1CCCCCC1,?,.,?,5.01µM*,-3.2%,-22.4%
Oc1ccccc1C(Sc1nc2ccccc2s1)Sc1nc2ccccc2s1,0.4%[11.5 µM],-1.6%[11.5 µM],0.1%[15.4 µM],?,.,-0.8%[15.4 µM]
O=C(NC1CCCCC1)c1cnn2c(C(F)(F)F)cc(-c3ccco3)nc12,?,.,1.4%,25.1µM*,29.5%,-1.3%
CN1[C@@H]2CC(OC(=O)[C@@H](CO)c3ccccc3)C[C@H]1[C@H]1O[C@H]12 (some centres not stated),0.9%,-3.3%,2.1%,9.3%,0.5%,-1.2%
O=CNc1ncn[nH]1,0.3%[11.5 µM],1.1%[11.5 µM],0.6%[15.4 µM],-6.6%[11.4 µM],.,-2.8%[15.4 µM]
COc1cccc(CC(NC(C)=O)C(=O)NC2CCN(c3nc(C)cc(C)c3C#N)CC2)c1 (configuration not stated),-3.8%,-2.9%,-1.4%,1.9%,23.2%,1.6%
Cn1c2c(c3ccccc31)CC/C2=N\O,-2.9%,1.9%,-1.0%,25.1µM*,.,-5.2%
CCCn1c(-c2ccc(F)cc2)nc2c(N3CCC(N(C)C)C3)nc(C)nc21 (configuration not stated),0.0%,0.2%,-0.7%,4.6%,.,0.3%
COc1ccc2[nH]c3c(=O)n(CCCCC(=O)NCCN4CCCC4)c(=S)[nH]c3c2c1,-0.3%,-2.0%,0.0%,10µM*,25.9%,-0.9%
Cc1cc(C(=O)CSc2nnc(-c3ccco3)o2)c(C)n1Cc1ccco1,-12.1%,-13.5%,-9.0%,25.1µM*,23.3%,-1.3%
CC1CN(c2nc3ccccn3c(=O)c2/C=C(\C#N)S(=O)(=O)c2ccccc2)CC(C)O1 (configuration not stated),-20.7%,?,0.4%,-11.0%,21.2%,-2.0%
CC1Cc2ccccc2N1C(=O)c1cccnc1 (configuration not stated),3.7%,-2.0%,-1.5%,3.2%,-5.8%,1.5%
COC(=O)CC1=COC2OCC3=CC[C@@H]1C32 (some centres not stated),1.3%[11.5 µM],-4.0%[11.5 µM],-0.4%[15.4 µM],7.8%[11.4 µM],.,0.6%[15.4 µM]
CCC(C)(C)n1nnnc1CN(Cc1ccco1)Cc1cc2cc3c(cc2[nH]c1=O)OCO3,-0.8%,-1.9%,-1.5%,0.0079µM*,34.8%,1.5%
O=C(/C=C/c1ccccc1)c1ccc(O)cc1O,-1.7%,?,0.3%,20µM*,0.9%,1.1%[3.08 µM]
